Laboratory results reported in PubChem BioAssay AID624404 (Broad Institute, 2012).
In all, about 1,800 compounds went through this assay and about 710 (39%) were called active. Inconclusive results (about 28%) are left out.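 The calls were made as follows: active = luciferase signal rise whose fitted curve crosses a set activity limit at or below the top valid tested dose; inconclusive = flat fit with 30 to 70% rise, or poor fit; inactive = signal falling, flat within 30%, or crossing above top dose.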 These entries were drawn from the full list. Potency and affinity values are given separately.

Experiment: luciferase activators in glycosylation-insensitive reporter cells, dose response, counter-screen for N-linked glycosylation inhibitor project, D54 LucT cells, luminescence, cherry pick (AID 624404);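 also: 0% = median neutral control signal and 100% = twice that signal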
Settings: D54 LucT luciferase reporter counterscreen, 24 h; series mostly up to 19.5 µM; activity increase (luciferase signal): at the top concentration

SMILES | activity increase (luciferase signal)
O=C(NCCN1C(=O)S/C(=C\c2cccc(Cl)c2Cl)C1=O)C1=COCCO1 | 34.6% (inactive)
Cc1noc2ncnc(Sc3ccc(Cl)cc3)c12 | -4.08% (inactive)
COC(=O)c1cc(=O)n(Cc2ccco2)c(=Nc2ccc(F)cc2)s1 | 8.46% (inactive)
CCn1c(=O)cc(C(=O)OC)sc1=Nc1ccc(F)c(F)c1 | 10.2% (inactive)
CCN(CC(=O)Nc1ccccc1OC)CC(=O)Nc1ccccc1-c1ccccc1 | 67.6% (inactive)
COc1ccc(C(=O)NCCN(C)C)c2nc3ccccc3cc12 | 34% (inactive)
CCCc1cc(C(=O)N/N=C/c2ccc(C)o2)c2ccccc2n1 | 2.39% (inactive)
O=C(/C=C/c1ccc(-c2ccccc2[N+](=O)[O-])o1)c1ccc(Br)cc1 | 23.2% (inactive)
N#Cc1cc2[nH]c3ccccc3c2[n+](-c2ccc([N+](=O)[O-])cc2)c1N | 4.59% (inactive)
Cn1cnc([N+](=O)[O-])c1Sc1nc2ccccc2[nH]1 | -2.72% (inactive)
CCN(CC)CCNc1ccc(CO)c2oc3ccccc3c(=O)c12 | 30.6% (inactive)
CCN(CC)CCNc1ccc(CO)c2oc3cc(Cl)ccc3c(=O)c12 | 19.5% (inactive)
CCn1c(=O)c2cc(C(=O)NCCN(C)C)sc2c2ccccc21 | 29.2% (inactive)
Cn1nc(C(F)(F)F)c(/C=N/OC(=O)c2ccccc2Cl)c1SCc1ccc(Cl)cc1 | -3.74% (inactive)
Cc1cc(C)nc(/N=C(\N)Nc2ccc(OCCC(C)C)cc2)n1 | -50.5% (inactive)
CCCCc1ccc(N/C(N)=N/c2nc(C)cc(C)n2)cc1 | -16.7% (inactive)
O=C(/C=C/c1ccc([N+](=O)[O-])s1)N1CCCCC1 | -39.5% (inactive)
CC1CN(C(=O)/C=C/c2ccc([N+](=O)[O-])s2)CC(C)O1 (centres undefined) | 2.29% (inactive)
COc1ccc(C=C(c2nc3ccccc3s2)c2nc3ccccc3s2)cc1O | -30.8% (inactive)
Cc1c(-c2cccc(Cl)c2)nc2ccccc2c1C(=O)OC/C(O)=C(\C#N)c1nc2ccccc2[nH]1 | 40.5% (inactive)
COCC(=O)OC/C(O)=C(\C#N)c1nc2ccccc2[nH]1 | -10.2% (inactive)
COc1ccc(NC(=O)C2Cc3c(-c4ccc5c(c4)OCO5)ccnc3O2)cc1 (centres undefined) | 38.2% (inactive)
CS(=O)(=O)Nc1cccc(NC(=O)C2Cc3c(-c4ccccc4)ccnc3O2)c1 (centres undefined) | -27.7% (inactive)
COc1ccc(NC(=O)C2Cc3c(-c4cccc(C(C)=O)c4)ccnc3O2)cn1 (centres undefined) | 50.2% (inactive)
CC(=O)Nc1cccc(-c2ccnc3c2CC(C(=O)NCc2ccco2)O3)c1 (centres undefined) | 12.1% (inactive)

SMILES | activity increase (luciferase signal)
COc1ccc(CCCNC(=O)C2Cc3c(-c4cccc(C(C)=O)c4)ccnc3O2)cc1 (centres undefined) | 44.8% (inactive)
COc1ccc2nc(C)cc(Nc3ccc(N4CCOCC4)cc3)c2c1 | 24.5% (inactive)
COc1ccc(Nc2cc(C)nc3ccc(OC)cc23)cc1 | 1.85% (inactive)
CN(C1=C(NC(=O)c2ccc(Cl)cc2)C(=O)c2ccccc2C1=O)c1ccccc1 | -0.769% (inactive)
CC[C@@H]1CC=C[C@H]2[C@H]1C(=O)N(Cc1ccccc1)[C@H]2c1ccoc1 | 8.68% (inactive)
NC(=O)/C=C\C(=O)Nc1cccc(C(F)(F)F)c1 | 11.1% (inactive)
O=C(OCn1ncc(Cl)c(Cl)c1=O)c1ccc(C(F)(F)F)cc1 | -6.69% (inactive)
C=CCOc1ccc(C2C(C#N)=C(N)N(Nc3ccccc3)C3=C2C(=O)CCC3)cc1OC (centres undefined) | 31.8% (inactive)
COc1cc(-c2cc3nc(NCCOc4ccccc4)ccn3n2)cc(OC)c1OC | 30.5% (inactive)
CCOC(=O)/C=C(\C)Sc1cc(=O)oc2ccccc12 | 15.5% (inactive)
O=C(N=Nc1c(O)[nH]c2ccc(Br)cc12)c1cc(-c2cccs2)nc2ccccc12 | -65.6% (inactive)
CCc1ccc(/C=N/NC(=O)c2cc(-c3ccncc3)nc3ccccc23)s1 | 16.7% (inactive)
C=C(C)Cc1c(C)c(C#N)c2nc3ccccc3n2c1NCCCN(C)C | -13.5% (inactive)
COc1ccc(CCCNC(=O)C2(C)Cc3c(-c4ccc5c(c4)OCO5)ccnc3O2)cc1 (centres undefined) | 0% (inactive)
COc1cc(C2c3cc4c(cc3OC(Nc3ccc(C(=O)O)cc3)C2C)OCO4)cc(OC)c1OC (centres undefined) | 5.76% (inactive)
Clc1cccc(Cl)c1Cn1cnc2c(NCc3ccco3)ncnc21 | -16.4% (inactive)
CCN(CC)Cc1cc(Nc2c3ccccc3nc3c4ccccc4n(C)c23)cc(CN(CC)CC)c1O | 13% (inactive)
Cc1ccc2cc(CN(CCCN(C)C)C(=O)NCc3ccccc3)c(=O)[nH]c2c1C | -11.8% (inactive)
COc1ccc2[nH]c3c(N4CCC(O)(c5cccc(C(F)(F)F)c5)CC4)ncnc3c2c1 | 19.1% (inactive)
COc1ccc(CN2C(=O)C(C)Nc3ncnc(N4CCc5ccccc5C4)c32)cc1 (centres undefined) | 14.3% (inactive)
Cc1nc2ccccc2c2oc(C(=O)NCCCN3CC(C)CC(C)C3)cc12 (centres undefined) | 20.9% (inactive)
O=C(NCC1CCCO1)c1cc(-c2ccccc2)on1 (centres undefined) | 171% (inactive)
O=C1C=C(Nc2ccc(Cl)cc2Cl)CC(c2ccco2)C1 (centres undefined) | 27.5% (inactive)
NC(=O)CC(NC(=O)Cc1ccc(Cl)cc1)c1ccc(NC2CC3CCC2C3)c([N+](=O)[O-])c1 (centres undefined) | 4.52% (inactive)
NC(=O)CC(NC(=O)c1ccc(Br)cc1)c1ccc(N2CCCCCCC2)c([N+](=O)[O-])c1 (centres undefined) | 35.9% (inactive)

SMILES | activity increase (luciferase signal)
NC(=O)CC(NC(=O)Cc1ccc(Cl)cc1)c1ccc(NC2CCCC2)c([N+](=O)[O-])c1 (centres undefined) | 42.6% (inactive)
NC(=O)CC(NC(=O)Cc1ccc(Br)cc1)c1ccc(NCc2cc(F)ccc2F)c([N+](=O)[O-])c1 (centres undefined) | 21.3% (inactive)
NC(=O)CC(NC(=O)Cc1ccc(Cl)cc1)c1ccc(NC2CCN(Cc3ccccc3)CC2)c([N+](=O)[O-])c1 (centres undefined) | 12.3% (inactive)
O=C(CC1Sc2ccccc2NC1=O)NNc1ccc(Cl)c(Cl)c1 (centres undefined) | 28% (inactive)
CCCCOc1ccccc1C1CC(=O)NC2=C1C(=O)CCC2 (centres undefined) | 26.3% (inactive)
CC(C)Nc1ccc(C(CC(N)=O)NC(=O)Cc2ccc(Br)cc2)cc1[N+](=O)[O-] (centres undefined) | 12.9% (inactive)
COc1ccc(C=CC(=O)c2ccc3cc(OC)c(OC)cc3c2)cc1OC | 11.3% (inactive)
COc1ccc(NC(=O)c2cccc(Oc3ccccc3)c2)cn1 | 187% (inactive)
O=C(NC1CCCCC1)C(c1cccnc1)N(C(=O)CCl)c1cccc(Cl)c1 (centres undefined) | -95.4% (inactive)
Cc1cccc(N2C(=O)CC(N3CCN(C(=O)c4ccccc4)CC3)C2=O)c1 (centres undefined) | 26% (inactive)
Cn1c(C(=O)NC2CCCCCC2)cc2c(=O)n(C)c3ccccc3c21 | 91.6% (inactive)
C[C@H](CO)N1C[C@H](C)[C@@H](CN(C)Cc2ccccc2)Oc2ccc(NC(=O)CCCCCC(=O)Nc3ccccc3N)cc2C1=O | 14.3% (inactive)
Cc1ccc(S(=O)(=O)N(C)C[C@@H]2Oc3ccc(NC(=O)CCC(F)(F)F)cc3CC(=O)N([C@@H](C)CO)C[C@@H]2C)cc1 | 8.68% (inactive)
COc1ccc(CN(C(=O)c2ccc(CN3CCOCC3)o2)C(C(=O)NCC2CCCO2)c2ccc(F)cc2)cc1 (centres undefined) | -5.22% (inactive)
COc1ccc(CC(=O)N/N=C/c2c(C)n(C)c3ccccc23)cc1OC | -5.77% (inactive)
COC(=O)COc1cccc2c(=O)n(CC(=O)NCc3ccccc3)ccc12 | 51.9% (inactive)
C[C@@H]1[C@@H](Sc2ccccc2)CC(=O)O[C@@H]1c1ccc(-c2ccccc2)cc1 | -38% (inactive)
COc1ccc(-c2nc(C(N)=O)c3[nH]c(=O)n(-c4cccc(Cl)c4)c3n2)cc1OC | 20.6% (inactive)
COc1ccc(NC(=O)c2oc3ccccc3c2NC(=O)c2ccco2)cc1 | -4.3% (inactive)
COc1ccc(OC)c(S(=O)(=O)Nc2ccc(-c3ccc4nnc(C)n4n3)cc2)c1 | 51.9% (inactive)
COc1cc(OC)cc(C(=O)c2c(C)c(C#N)c3ccccn23)c1 | -23.7% (inactive)
Cn1c(SCC(=O)Nc2cccc(F)c2)nc2c([nH]c3ccccc32)c1=O | 6.37% (inactive)
CCc1nc(SCC(=O)c2ccc3c(c2)OCCO3)c2ccccc2n1 | 14.6% (inactive)
CC(=O)N1N=C(c2ccccc2)OC1c1ccc([N+](=O)[O-])s1 (centres undefined) | 34.8% (inactive)
CCOc1cc(CNc2ccc3cn[nH]c3c2)ccc1OC | -19.4% (inactive)

SMILES | activity increase (luciferase signal)
CC(=O)c1cccc(Nc2cc(C)nc3c(C)cccc23)c1 | 4.36% (inactive)
COC(=O)c1cccc(Nc2c3c(nc4ccccc24)CCC3)c1 | 19% (inactive)
Cc1ccc(OCCNC(=O)c2cccc(S(=O)(=O)NCc3ccccc3)c2)cc1 | 0% (inactive)
CCN(CC)CCCNc1nc2cc(OC)c(OC)cc2c2nc(-c3ccccc3)nn12 | 22.1% (inactive)
Cc1cc(NC(=O)/C=C/C(=O)N(CC(=O)NC2CCCC2)c2ccc(F)cc2)no1 | -17.1% (inactive)
Cc1cc(Br)ccc1NC(=O)CCCOc1cc(=O)n(C)c2ccccc12 | 58.2% (inactive)
CC(C)CCNC(=O)Cn1c(=O)oc2cc(S(=O)(=O)N3CC(C)CC(C)C3)ccc21 (centres undefined) | 29.3% (inactive)
O=C(/C=C/Sc1ccc(C(F)(F)F)cn1)c1ccccc1 | 14.9% (inactive)
O=C(/C=C/Sc1ccccc1)c1ccccc1 | 12% (inactive)
O=C(CSc1c2c(nc3ccc(Cl)cc13)CCCC2)N1CCN(C(=O)c2ccco2)CC1 | 7.36% (inactive)
COc1ccccc1N1CCN(S(=O)(=O)CCNC(=O)c2cc(OC)c(OC)c(OC)c2)CC1 | 28.3% (inactive)
CCn1c2ccccc2c2cc(NC(=O)c3cc(OC)c(OC)c(OC)c3)ccc21 | -0.943% (inactive)
COCCNc1nc(NCc2ccccc2)nc2ccsc12 | -8.4% (inactive)
Cc1cc(N2CCCCC2)nc(NCc2ccccc2)n1 | -31.7% (inactive)
Cc1cccc2c1NC(=O)/C2=C\C(=O)c1cccs1 | 20.6% (inactive)
O=C(NCCC1=CCCCC1)C1CCC(CNc2nc(=S)[nH]c3ccccc23)CC1 (centres undefined) | 31.7% (inactive)
COc1cc(NC(=O)c2ccccc2F)ccc1NC(=O)c1cc2ccccc2o1 | 8.43% (inactive)
COC(=O)c1ccccc1-c1ccc(C(c2c(C)[nH][nH]c2=O)c2c(C)[nH][nH]c2=O)o1 | -10.3% (inactive)
COc1cc(C2Sc3ccccc3NC3=C2C(=O)OC3)cc(OC)c1OC (centres undefined) | 42.2% (inactive)
Cc1cnc(NC(=O)c2cc(S(=O)(=O)N(C)C)ccc2N2CCCC2)s1 | -29.3% (inactive)
CCOc1ccc(OCC)c(NC(=O)c2nnn(CC(=O)Nc3cc(C)cc(C)c3)c2N)c1 | 37.3% (inactive)
CCOc1cc(NC(=O)CCl)c(OCC)cc1NC(=O)CCl | 11% (inactive)
CCc1cccc(NC(=O)c2cc(S(=O)(=O)N(C)C)ccc2N2CCCC2)c1 | 23% (inactive)
CN(C)/N=C/c1ccc(Sc2ccc([N+](=O)[O-])cc2[N+](=O)[O-])o1 | 4.59% (inactive)
